From PubChem BioAssay (NCATS)
Unmarked numbers belong to inactive results. Records with an inconclusive call do not appear. Active and inactive are the calls of the source. Calls follow the shape of the dose curve; as a rule, active = well fitted curve in the direction sought with a large enough effect; inconclusive = small, poorly fitted or top-dose-only effect, or another doubt; inactive = no such curve, though single readings can be large; an effect the other way counts as inactive or inconclusive.

Columns and labels:
[1] = target: Cytochrome P450 3A4 (Homo sapiens) (UniProt P08684); test: qHTS Assay for Inhibitors and Substrates of Cytochrome P450 3A4 (AID 884); conditions: recombinant CYP3A4, Luciferin-PPXE luminescence; series mostly up to 57.1 µM; also: potency is read from the fitted curve at half-maximal effect; nearly all actives have a fitted effect of over 50% in size
Procedure, shortened: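 20 nM human CYP3A4 with 25 uM Luciferin-PPXE (at KM) in 200 mM KPO4, preincubated 10 min with compound; NADPH regeneration started a 60 min RT reaction. Luciferin detected by luminescence, normalized to 57 uM ketoconazole as full inhibition.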

[2] = target: Cytochrome P450 3A4 (Homo sapiens) (UniProt P08684); test: qHTS Assay for Activators of Cytochrome P450 3A4 (AID 885); conditions: recombinant CYP3A4, Luciferin-PPXE luminescence, 60 min; series mostly up to 57.1 µM; also: nearly all actives have a fitted effect of over 65% in size
Procedure, shortened: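 Human CYP3A4 (20 nM) with Luciferin-PPXE at 25 uM (its KM) in 200 mM KPO4; 10 min compound preincubation, then NADPH regeneration and 60 min reaction at RT. Luciferin read by luminescence; normalized to 57 uM ketoconazole full inhibition.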

Cytochrome P450 3A4 (Homo sapiens), sequence (P08684 whole entry, looked up): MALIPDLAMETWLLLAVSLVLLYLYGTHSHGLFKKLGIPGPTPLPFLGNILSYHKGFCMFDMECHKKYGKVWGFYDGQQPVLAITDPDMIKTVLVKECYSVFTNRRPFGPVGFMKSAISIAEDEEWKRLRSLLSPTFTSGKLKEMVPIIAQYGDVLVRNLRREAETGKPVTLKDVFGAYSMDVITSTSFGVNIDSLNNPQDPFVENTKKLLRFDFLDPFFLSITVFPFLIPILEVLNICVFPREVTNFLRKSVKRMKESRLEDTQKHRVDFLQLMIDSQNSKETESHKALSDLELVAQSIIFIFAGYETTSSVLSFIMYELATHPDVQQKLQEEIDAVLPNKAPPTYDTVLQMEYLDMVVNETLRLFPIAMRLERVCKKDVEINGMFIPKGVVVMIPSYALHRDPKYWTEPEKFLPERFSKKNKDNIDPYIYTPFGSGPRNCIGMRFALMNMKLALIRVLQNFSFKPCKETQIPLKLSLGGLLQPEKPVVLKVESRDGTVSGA

## COC(=O)[C@@H]1C[C@H]2CC[C@H](O)C[C@H]2N1Cc1c(F)cccc1Cl
[1]
  Potency: 15.8 µM (active)
[2]
  Potency: inactive

## COC(=O)c1cccc(C23CC4(C2)[C@H](CN(CC2CCCCC2)[C@@H]4c2ccccc2)C3c2ccc(Cl)nc2)c1 (stereo not given in full)
[1]
  Potency: 15.8 µM (active)
[2]
  Potency: inactive

## Cc1ccc2oc(=O)c3c4cc(O)c(O)cc4oc3c2c1
[1]
  Potency: 20 µM (active)
[2]
  Potency: inactive

## COC(=O)[C@@H]1C[C@@]2(O)[C@@H](O)[C@@H](O)[C@@H](O)C[C@H]2N1Cc1ccc(C(C)(C)C)cc1
[1]
  Potency: 12.6 µM (active)
[2]
  Potency: inactive

## C=C(C)C(O)/C=C/c1ccc(OC)cc1 (stereo not given)
[1]
  Potency: 5.01 µM (active)
[2]
  activity change, positive = activation: -85.8% [at 11.4 µM]

## O=C(N/N=C1/C[C@@H](O)[C@@H](O)[C@@H]2[C@@H]3C(=O)N(Cc4ccc5c(c4)OCO5)C(=O)[C@H]3CC[C@@H]12)OCc1ccccc1
[1]
  Potency: 1.26 µM (active)
[2]
  activity change, positive = activation: -74.6% [at 11.4 µM]

## COC(=O)[C@@H]1C[C@H]2CC[C@H](O)C[C@H]2N1Cc1ccc(Cl)cc1
[1]
  Potency: 12.6 µM (active)
[2]
  Potency: inactive

## CN1C[C@@H]2C(c3ccc(Cl)nc3)C3(c4cccnc4)CC2(C3)[C@H]1c1ccccc1 (stereo not given in full)
[1]
  Potency: 7.94 µM (active)
[2]
  Potency: inactive

## CCC1=C(OC(=O)N(CC)CC)N2C(=O)OC(=NCC3CC3)[C@]2(C)[C@H]2C1=CC[C@H]1C(=O)N(CC)C(=O)[C@H]12
[1]
  Potency: 3.98 µM (active)
[2]
  Potency: inactive

## C#CCCCO/N=C1/C[C@@H](O)[C@@H](O)[C@@H]2[C@@H]3C(=O)N(Cc4ccccc4)C(=O)[C@H]3CC[C@H]12
[1]
  Potency: 3.98 µM (active)
[2]
  activity change, positive = activation: -103% [at 11.4 µM]
